# Data taken from the supplement of paper PMC4466140.
# Tests used:
# Assay in all cases: SPOT peptide array binding signal intensity (averaged, normalized) (arbitrary units (background-subtracted, floor 0; scale differs between SH3 domains)); higher = stronger binding of the SH3 domain to the peptide
# AgAbp1 = molecular target: AgAbp1
# Procedure, shortened: (§1)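 Binding signal refers to normalized, background-subtracted spot intensity averaged over replicates, expressed in arbitrary units that differ between domains. GST-fused SH3 domains from four yeast species were incubated at 10 μg/ml overnight at 4°C on cellulose membranes of synthetic 15-mer peptides with cysteines replaced by serines. Bound protein was detected with anti-GST antibody, an HRP anti-mouse secondary and luminol, and quantified with Genespotter.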
# AgBbc1 = molecular target: AgBbc1
# Procedure, shortened: as §1
# AgBem1-D1 = molecular target: AgBem1-D1
# Procedure, shortened: as §1
# AgBzz1-D1 = molecular target: AgBzz1-D1
# Procedure, shortened: as §1
# AgBzz1-D2 = molecular target: AgBzz1-D2
# Procedure, shortened: as §1
# AgCyk3 = molecular target: AgCyk3
# Procedure, shortened: as §1
# AgFus1 = molecular target: AgFus1
# Procedure, shortened: as §1
# AgHof1 = molecular target: AgHof1
# Procedure, shortened: as §1
# AgHse1 = molecular target: AgHse1
# Procedure, shortened: as §1
# AgLsb1 = molecular target: AgLsb1
# Procedure, shortened: as §1
# AgLsb4 = molecular target: AgLsb4
# Procedure, shortened: as §1
# AgMyo5 = molecular target: AgMyo5
# Procedure, shortened: as §1
# AgNbp2 = molecular target: AgNbp2
# Procedure, shortened: as §1
# AgRvs167 = molecular target: AgRvs167
# Procedure, shortened: as §1
# AgSho1 = molecular target: AgSho1
# Procedure, shortened: as §1
# AgSla1-D1-D2 = molecular target: AgSla1-D1-D2
# Procedure, shortened: as §1
# AgSla1-D3 = molecular target: AgSla1-D3
# Procedure, shortened: as §1
# CaAbp1-D1 = molecular target: CaAbp1-D1
# Procedure, shortened: as §1
# CaAbp1-D2 = molecular target: CaAbp1-D2
# Procedure, shortened: as §1
# CaBbc1 = molecular target: CaBbc1
# Procedure, shortened: as §1
# CaBem1-D1 = molecular target: CaBem1-D1
# Procedure, shortened: as §1
# CaBzz1-D1 = molecular target: CaBzz1-D1
# Procedure, shortened: as §1
# CaBzz1-D2 = molecular target: CaBzz1-D2
# Procedure, shortened: as §1
# CaCyk3 = molecular target: CaCyk3
# Procedure, shortened: as §1
# CaFus1 = molecular target: CaFus1
# Procedure, shortened: as §1
# CaHof1 = molecular target: CaHof1
# Procedure, shortened: as §1
# CaHse1 = molecular target: CaHse1
# Procedure, shortened: as §1
# CaLsb1 = molecular target: CaLsb1
# Procedure, shortened: as §1
# CaLsb4 = molecular target: CaLsb4
# Procedure, shortened: as §1
# CaMyo5 = molecular target: CaMyo5
# Procedure, shortened: as §1
# CaNbp2 = molecular target: CaNbp2
# Procedure, shortened: as §1
# CaRvs167 = molecular target: CaRvs167
# Procedure, shortened: as §1
# CaRvs167-3 = molecular target: CaRvs167-3
# Procedure, shortened: as §1
# CaSho1 = molecular target: CaSho1
# Procedure, shortened: as §1
# CaSla1-D1-D2 = molecular target: CaSla1-D1-D2
# Procedure, shortened: as §1
# CaSla1-D3 = molecular target: CaSla1-D3
# Procedure, shortened: as §1
# ScAbp1 = molecular target: ScAbp1
# Procedure, shortened: as §1
# ScBbc1 = molecular target: ScBbc1
# Procedure, shortened: as §1
# ScBem1-D1 = molecular target: ScBem1-D1
# Procedure, shortened: as §1
# ScBzz1-D1 = molecular target: ScBzz1-D1
# Procedure, shortened: as §1
# ScBzz1-D2 = molecular target: ScBzz1-D2
# Procedure, shortened: as §1
# ScCyk3 = molecular target: ScCyk3
# Procedure, shortened: as §1
# ScFus1 = molecular target: ScFus1
# Procedure, shortened: as §1
# ScHof1 = molecular target: ScHof1
# Procedure, shortened: as §1
# ScHse1 = molecular target: ScHse1
# Procedure, shortened: as §1
# ScLsb1 = molecular target: ScLsb1
# Procedure, shortened: as §1
# ScLsb2 = molecular target: ScLsb2
# Procedure, shortened: as §1
# ScLsb3 = molecular target: ScLsb3
# Procedure, shortened: as §1
# ScLsb4 = molecular target: ScLsb4
# Procedure, shortened: as §1
# ScMyo3 = molecular target: ScMyo3
# Procedure, shortened: as §1
# ScMyo5 = molecular target: ScMyo5
# Procedure, shortened: as §1
# ScNbp2 = molecular target: ScNbp2
# Procedure, shortened: as §1
# ScPex13 = molecular target: ScPex13
# Procedure, shortened: as §1
# ScRvs167 = molecular target: ScRvs167
# Procedure, shortened: as §1
# ScSho1 = molecular target: ScSho1
# Procedure, shortened: as §1
# ScSla1-D1-D2 = molecular target: ScSla1-D1-D2
# Procedure, shortened: as §1
# ScSla1-D3 = molecular target: ScSla1-D3
# Procedure, shortened: as §1
# SpAbp1-D1 = molecular target: SpAbp1-D1
# Procedure, shortened: as §1
# SpBbc1 = molecular target: SpBbc1
# Procedure, shortened: as §1
# SpBzz1-D1 = molecular target: SpBzz1-D1
# Procedure, shortened: as §1
# SpBzz1-D2 = molecular target: SpBzz1-D2
# Procedure, shortened: as §1
# SpCyk3 = molecular target: SpCyk3
# Procedure, shortened: as §1
# SpHof1 = molecular target: SpHof1
# Procedure, shortened: as §1
# SpHof1-2 = molecular target: SpHof1-2
# Procedure, shortened: as §1
# SpHof1-3 = molecular target: SpHof1-3
# Procedure, shortened: as §1
# SpHse1 = molecular target: SpHse1
# Procedure, shortened: as §1
# SpLsb1 = molecular target: SpLsb1
# Procedure, shortened: as §1
# SpLsb4 = molecular target: SpLsb4
# Procedure, shortened: as §1
# SpMyo1 = molecular target: SpMyo1
# Procedure, shortened: as §1
# SpNbp2 = molecular target: SpNbp2
# Procedure, shortened: as §1
# SpPex13 = molecular target: SpPex13
# Procedure, shortened: as §1
# SpRvs167 = molecular target: SpRvs167
# Procedure, shortened: as §1
# SpSla1-D1-D2 = molecular target: SpSla1-D1-D2
# Procedure, shortened: as §1
# SpSla1-D3 = molecular target: SpSla1-D3
# Procedure, shortened: as §1
binder,measurement,setting,value
KKAPPPVVKPKPRNF,SPOT peptide array binding signal intensity,AgAbp1,4680
same,SPOT peptide array binding signal intensity,AgBbc1,58
same,SPOT peptide array binding signal intensity,AgBem1-D1,44.5
same,SPOT peptide array binding signal intensity,AgBzz1-D1,316
same,SPOT peptide array binding signal intensity,AgBzz1-D2,101
same,SPOT peptide array binding signal intensity,AgCyk3,≤ 0
same,SPOT peptide array binding signal intensity,AgFus1,31
same,SPOT peptide array binding signal intensity,AgHof1,63.5
same,SPOT peptide array binding signal intensity,AgHse1,39
same,SPOT peptide array binding signal intensity,AgLsb1,1.75
same,SPOT peptide array binding signal intensity,AgLsb4,12.5
same,SPOT peptide array binding signal intensity,AgMyo5,≤ 0
same,SPOT peptide array binding signal intensity,AgNbp2,45
same,SPOT peptide array binding signal intensity,AgRvs167,6
same,SPOT peptide array binding signal intensity,AgSho1,15
same,SPOT peptide array binding signal intensity,AgSla1-D1-D2,8
same,SPOT peptide array binding signal intensity,AgSla1-D3,32.5
same,SPOT peptide array binding signal intensity,CaAbp1-D1,3270
same,SPOT peptide array binding signal intensity,CaAbp1-D2,6180
same,SPOT peptide array binding signal intensity,CaBbc1,154
same,SPOT peptide array binding signal intensity,CaBem1-D1,15.5
same,SPOT peptide array binding signal intensity,CaBzz1-D1,1220
same,SPOT peptide array binding signal intensity,CaBzz1-D2,2260
same,SPOT peptide array binding signal intensity,CaCyk3,5
same,SPOT peptide array binding signal intensity,CaFus1,45.5
same,SPOT peptide array binding signal intensity,CaHof1,1
same,SPOT peptide array binding signal intensity,CaHse1,1.25
same,SPOT peptide array binding signal intensity,CaLsb1,2.5
same,SPOT peptide array binding signal intensity,CaLsb4,15.5
same,SPOT peptide array binding signal intensity,CaMyo5,1.5
HKVLRPFLLRRLKKD,SPOT peptide array binding signal intensity,AgAbp1,172
same,SPOT peptide array binding signal intensity,AgBbc1,≤ 0
same,SPOT peptide array binding signal intensity,AgBem1-D1,≤ 0
same,SPOT peptide array binding signal intensity,AgBzz1-D1,1.5
same,SPOT peptide array binding signal intensity,AgBzz1-D2,31.5
same,SPOT peptide array binding signal intensity,AgCyk3,≤ 0
same,SPOT peptide array binding signal intensity,AgFus1,479
same,SPOT peptide array binding signal intensity,AgHof1,39.4
same,SPOT peptide array binding signal intensity,AgHse1,2970
same,SPOT peptide array binding signal intensity,AgLsb1,0.5
same,SPOT peptide array binding signal intensity,AgLsb4,19.5
same,SPOT peptide array binding signal intensity,AgMyo5,≤ 0
same,SPOT peptide array binding signal intensity,AgNbp2,45.8
same,SPOT peptide array binding signal intensity,AgRvs167,0.5
same,SPOT peptide array binding signal intensity,AgSho1,156
same,SPOT peptide array binding signal intensity,AgSla1-D1-D2,27
same,SPOT peptide array binding signal intensity,AgSla1-D3,2.75
same,SPOT peptide array binding signal intensity,CaAbp1-D1,569
same,SPOT peptide array binding signal intensity,CaAbp1-D2,617
same,SPOT peptide array binding signal intensity,CaBbc1,≤ 0
same,SPOT peptide array binding signal intensity,CaBem1-D1,3.5
same,SPOT peptide array binding signal intensity,CaBzz1-D1,≤ 0
same,SPOT peptide array binding signal intensity,CaBzz1-D2,≤ 0
same,SPOT peptide array binding signal intensity,CaCyk3,≤ 0
same,SPOT peptide array binding signal intensity,CaFus1,2980
same,SPOT peptide array binding signal intensity,CaHof1,7.63e-06
same,SPOT peptide array binding signal intensity,CaHse1,124
same,SPOT peptide array binding signal intensity,CaLsb1,≤ 0
same,SPOT peptide array binding signal intensity,CaLsb4,≤ 0
same,SPOT peptide array binding signal intensity,CaMyo5,≤ 0
same,SPOT peptide array binding signal intensity,CaNbp2,715
same,SPOT peptide array binding signal intensity,CaRvs167,6.08
same,SPOT peptide array binding signal intensity,CaRvs167-3,281
same,SPOT peptide array binding signal intensity,CaSho1,736
same,SPOT peptide array binding signal intensity,CaSla1-D1-D2,8.5
same,SPOT peptide array binding signal intensity,CaSla1-D3,15.5
same,SPOT peptide array binding signal intensity,ScAbp1,271
same,SPOT peptide array binding signal intensity,ScBbc1,≤ 0
same,SPOT peptide array binding signal intensity,ScBem1-D1,19.5
same,SPOT peptide array binding signal intensity,ScBzz1-D1,22.5
same,SPOT peptide array binding signal intensity,ScBzz1-D2,≤ 0
same,SPOT peptide array binding signal intensity,ScCyk3,38
same,SPOT peptide array binding signal intensity,ScFus1,742
same,SPOT peptide array binding signal intensity,ScHof1,≤ 0
same,SPOT peptide array binding signal intensity,ScHse1,2170
same,SPOT peptide array binding signal intensity,ScLsb1,≤ 0
same,SPOT peptide array binding signal intensity,ScLsb2,≤ 0
same,SPOT peptide array binding signal intensity,ScLsb3,≤ 0
same,SPOT peptide array binding signal intensity,ScLsb4,≤ 0
same,SPOT peptide array binding signal intensity,ScMyo3,1.12
same,SPOT peptide array binding signal intensity,ScMyo5,2.5
same,SPOT peptide array binding signal intensity,ScNbp2,102
same,SPOT peptide array binding signal intensity,ScPex13,0.5
same,SPOT peptide array binding signal intensity,ScRvs167,3.42
same,SPOT peptide array binding signal intensity,ScSho1,994
same,SPOT peptide array binding signal intensity,ScSla1-D1-D2,≤ 0
same,SPOT peptide array binding signal intensity,ScSla1-D3,3.25
same,SPOT peptide array binding signal intensity,SpAbp1-D1,250
same,SPOT peptide array binding signal intensity,SpBbc1,3
same,SPOT peptide array binding signal intensity,SpBzz1-D1,70
same,SPOT peptide array binding signal intensity,SpBzz1-D2,7.63e-06
same,SPOT peptide array binding signal intensity,SpCyk3,1.5
same,SPOT peptide array binding signal intensity,SpHof1,74.8
same,SPOT peptide array binding signal intensity,SpHof1-2,4
same,SPOT peptide array binding signal intensity,SpHof1-3,1720
same,SPOT peptide array binding signal intensity,SpHse1,2230
same,SPOT peptide array binding signal intensity,SpLsb1,≤ 0
same,SPOT peptide array binding signal intensity,SpLsb4,≤ 0
same,SPOT peptide array binding signal intensity,SpMyo1,2.62
same,SPOT peptide array binding signal intensity,SpNbp2,222
same,SPOT peptide array binding signal intensity,SpPex13,13.5
same,SPOT peptide array binding signal intensity,SpRvs167,0.333
same,SPOT peptide array binding signal intensity,SpSla1-D1-D2,≤ 0
same,SPOT peptide array binding signal intensity,SpSla1-D3,5.5
